SRC1 TRFRET art – flags TR-FRET format artefacts in PPARgamma SRC-1 recruitment agonist screen; TR-FRET detection artefact counter-screen, emission ratio; stronger effect = higher value; TR-FRET ratio at 8 µM; actives 0.34% (n = 99,000); AID 1051; in the data active means TR-FRET ratio above about 2300
PPARg SRC-3 ag – PPARgamma-driven SRC-3 recruitment agonism; activation, % at 8 µM; actives 0.26% (n = 200,000); AID 731; biochemical PPARgamma/SRC-3 coactivator recruitment assay; in the data active means activation above about 23%;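 further: 0% = DMSO and 100% = reference agonist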
Target sequence (P37231 whole entry, looked up): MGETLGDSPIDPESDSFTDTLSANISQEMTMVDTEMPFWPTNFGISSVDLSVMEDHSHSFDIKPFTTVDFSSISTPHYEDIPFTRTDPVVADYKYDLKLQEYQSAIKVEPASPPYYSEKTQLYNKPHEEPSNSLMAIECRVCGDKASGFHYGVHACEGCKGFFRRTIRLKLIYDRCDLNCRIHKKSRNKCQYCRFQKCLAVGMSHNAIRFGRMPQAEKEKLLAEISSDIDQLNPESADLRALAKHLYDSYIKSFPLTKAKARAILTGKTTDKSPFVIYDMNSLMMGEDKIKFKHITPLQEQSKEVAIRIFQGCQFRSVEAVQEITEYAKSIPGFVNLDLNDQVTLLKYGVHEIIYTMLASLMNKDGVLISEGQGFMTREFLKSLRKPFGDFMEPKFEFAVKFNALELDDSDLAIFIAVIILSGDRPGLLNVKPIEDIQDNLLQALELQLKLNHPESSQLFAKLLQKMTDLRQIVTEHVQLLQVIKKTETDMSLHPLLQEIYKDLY
PPARg SRC1 recr – PPARgamma-driven SRC-1 recruitment agonism | P37231 | PPARgamma-SRC-1 coactivator recruitment biochemical assay | activation, % at 8 µM | actives 0.41% (n = 200,000) | AID 631; in the data active means activation above about 19%;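 further: 0% = DMSO and 100% = reference agonist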
PPARg SRC-2 ag – promotes SRC-2 coactivator recruitment by human PPARgamma. P37231. PPARgamma LBD-SRC-2 recruitment, biochemical. activation, % at 8 µM. actives 0.34% (n = 200,000). AID 1032; in the data active means activation above about 22%;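 further: 0% = vehicle and 100% = reference agonist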
SRC3 TRFRET art – TR-FRET artefact, counter-screen to PPARgamma/SRC-3 agonist assay; PPARgamma/SRC-3 format; stronger effect = higher value; AID 1048; TR-FRET ratio at 8 µM; actives 0.39% (n = 99,000)
TR-FRET SRC-2 ct – flags TR-FRET format artefacts in PPARgamma SRC-2 recruitment agonist screen. TR-FRET artefact counter-screen; stronger effect = higher value. TR-FRET ratio at 8 µM. actives 0.4% (n = 200,000)
* = called active by the depositor. In the library only some 0.9% were active in any assay of this set; here they are far more common. Unless noted, no stated cut-off is given here; in the data, active means TR-FRET ratio above about 2000; inactive means the rest.

For O=C(CCSCc1ccccc1F)NCCc1ccccc1 the results were SRC1 TRFRET art 1499, PPARg SRC-3 ag -1, PPARg SRC1 recr 6, PPARg SRC-2 ag -3, SRC3 TRFRET art 1505 and TR-FRET SRC-2 ct 1625.
`O=Cc1cccn1Cc1ccccc1[N+](=O)[O-]` gave SRC1 TRFRET art 1908, PPARg SRC-3 ag 0, PPARg SRC1 recr 12, PPARg SRC-2 ag -5, SRC3 TRFRET art 1637 and TR-FRET SRC-2 ct 1612.
Screening Cc1nnc(SCc2ccccc2)n1N returned SRC1 TRFRET art 2275, PPARg SRC-3 ag -9, PPARg SRC1 recr 22*, PPARg SRC-2 ag 3, SRC3 TRFRET art 1541 and TR-FRET SRC-2 ct 1367.
CC(=O)N1CCN(CCN=CC2=C(O)CC(c3cccs3)CC2=O)CC1 (stereo not given) was read as PPARg SRC-3 ag 4, PPARg SRC1 recr 6, PPARg SRC-2 ag 7 and TR-FRET SRC-2 ct 1535.
For S=C(NCc1ccc(Cl)cc1Cl)Nc1ccccc1 the results were SRC1 TRFRET art 1828, PPARg SRC-3 ag 23*, PPARg SRC1 recr 6, PPARg SRC-2 ag 3, SRC3 TRFRET art 1623 and TR-FRET SRC-2 ct 1553.
`COc1ccc(C2=NN(C(=O)CSc3ncccn3)C(c3ccc(OC)cc3)C2)cc1` (stereo not given) gave SRC1 TRFRET art 2104, PPARg SRC-3 ag -1, PPARg SRC1 recr 8, PPARg SRC-2 ag 5, SRC3 TRFRET art 1648 and TR-FRET SRC-2 ct 1601.
`O=C1CCCN2N=C(SCC(=O)N3N=C(c4ccc(Br)cc4)CC3c3ccc(F)cc3)SC2=N1` (stereo not given) gave SRC1 TRFRET art 2131, PPARg SRC-3 ag -3, PPARg SRC1 recr -4, PPARg SRC-2 ag -2, SRC3 TRFRET art 2326* and TR-FRET SRC-2 ct 2012*.
Screening CC(C)N(C)C(=O)C(=O)c1cccn1-c1cccc(Cl)c1C#N returned SRC1 TRFRET art 2315*, PPARg SRC-3 ag 6, PPARg SRC1 recr 8, PPARg SRC-2 ag 7, SRC3 TRFRET art 1624 and TR-FRET SRC-2 ct 1459.
Screening CC(C)CC(NC(N)=O)C(=O)NCc1ccccc1Cl (stereo not given) returned SRC1 TRFRET art 1771, PPARg SRC-3 ag -3, PPARg SRC1 recr 2, PPARg SRC-2 ag -4, SRC3 TRFRET art 1678 and TR-FRET SRC-2 ct 1382.
`COc1cccc(OCc2nc3c4cnn(-c5ccccc5)c4ncn3n2)c1` gave PPARg SRC-3 ag 7, PPARg SRC1 recr 10, PPARg SRC-2 ag 3 and TR-FRET SRC-2 ct 1589.
Screening CCN(C(=O)c1cccs1)c1nc(-c2ccc(OC)cc2)cs1 returned SRC1 TRFRET art 2224, PPARg SRC-3 ag 0, PPARg SRC1 recr 6, PPARg SRC-2 ag 6, SRC3 TRFRET art 2437* and TR-FRET SRC-2 ct 1836.
For COc1ccc(OC)c(-c2c3c([nH]c(=S)c2C#N)CCCC3)c1 the results were SRC1 TRFRET art 2339*, PPARg SRC-3 ag 8, PPARg SRC1 recr 18, PPARg SRC-2 ag 16, SRC3 TRFRET art 2033 and TR-FRET SRC-2 ct 1970.
For Cn1c(=O)cc(SCC(=O)NCCC2=CCCCC2)c2ccc(Cl)cc21 the results were SRC1 TRFRET art 1403, PPARg SRC-3 ag 0, PPARg SRC1 recr -4, PPARg SRC-2 ag -6, SRC3 TRFRET art 1608 and TR-FRET SRC-2 ct 1438.
For O=C(O)CSc1nc(-c2ccccc2)nc2c1oc1ccccc12 the results were PPARg SRC-3 ag 12, PPARg SRC1 recr 8, PPARg SRC-2 ag 3 and TR-FRET SRC-2 ct 1647.
Screening Cc1ccccc1Nc1scc(-c2ccc(Cl)cc2)[n+]1-c1ccccc1C returned SRC1 TRFRET art 2015, PPARg SRC-3 ag 9, PPARg SRC1 recr 5, PPARg SRC-2 ag 9, SRC3 TRFRET art 1661 and TR-FRET SRC-2 ct 2007*.
`C/C=N\NC(=O)COc1cc(C)ccc1C` gave SRC1 TRFRET art 2250, PPARg SRC-3 ag 1, PPARg SRC1 recr 6, PPARg SRC-2 ag 16, SRC3 TRFRET art 1491 and TR-FRET SRC-2 ct 1645.
CCO[C@H]1OC(C(=O)N2CCN(Cc3ccc4c(c3)OCO4)CC2)=C[C@@H](c2ccccc2)[C@@H]1CCCO was read as SRC1 TRFRET art 1658, PPARg SRC-3 ag 0, PPARg SRC1 recr 4, PPARg SRC-2 ag 1, SRC3 TRFRET art 1624 and TR-FRET SRC-2 ct 1574.
`COc1ccc2c(c1)oc(=O)c1ccccc12` gave SRC1 TRFRET art 1968, PPARg SRC-3 ag -4, PPARg SRC1 recr -1, PPARg SRC-2 ag -2, SRC3 TRFRET art 1747 and TR-FRET SRC-2 ct 1366.
`CCN(CC)CCN(Cc1cc2cc3c(cc2[nH]c1=O)OCCO3)C(=O)NC1CCCCC1` gave PPARg SRC-3 ag 3, PPARg SRC1 recr 19*, PPARg SRC-2 ag -2 and TR-FRET SRC-2 ct 1649.
`Clc1ccc(-c2nnc3sc(-c4ccc(Br)o4)nn23)cc1` gave PPARg SRC-3 ag 28*, PPARg SRC1 recr 8, PPARg SRC-2 ag 11 and TR-FRET SRC-2 ct 1593.
Screening S=C(NCc1ccco1)NCC1CCCO1 (stereo not given) returned SRC1 TRFRET art 1653, PPARg SRC-3 ag 5, PPARg SRC1 recr 1, PPARg SRC-2 ag 13, SRC3 TRFRET art 1664 and TR-FRET SRC-2 ct 1560.
Cc1[nH]c2ccccc2c1/C=N/Nc1ccccn1 was read as SRC1 TRFRET art 1781, PPARg SRC-3 ag 9, PPARg SRC1 recr 15, PPARg SRC-2 ag 10, SRC3 TRFRET art 1761 and TR-FRET SRC-2 ct 2002*.
`CC(C)C(C)(C#N)NC(=O)CSc1nc2scc(-c3ccco3)c2c(=O)n1-c1ccccc1` (stereo not given) gave PPARg SRC-3 ag 4, PPARg SRC1 recr 6, PPARg SRC-2 ag 18 and TR-FRET SRC-2 ct 2013*.
Screening COc1ccc(C(=O)Nc2cc(-c3nn4c(C)nnc4s3)ccc2C)cc1 returned PPARg SRC-3 ag 6, PPARg SRC1 recr 4, PPARg SRC-2 ag 5 and TR-FRET SRC-2 ct 1579.
`Cc1c(NS(=O)(=O)c2ccc3c(c2)OCCO3)cccc1-c1nc2cccnc2s1` gave PPARg SRC-3 ag 3, PPARg SRC1 recr 10, PPARg SRC-2 ag -3 and TR-FRET SRC-2 ct 1991*.
`Cc1ccc(NS(=O)(=O)c2ccc(OCC(=O)NCc3cccnc3)cc2)cc1` gave SRC1 TRFRET art 1921, PPARg SRC-3 ag 4, PPARg SRC1 recr 2, PPARg SRC-2 ag 27*, SRC3 TRFRET art 1701 and TR-FRET SRC-2 ct 1614.
For COC(=O)Cc1c(O)ccn(Cc2cccc3ccccc23)c1=O the results were PPARg SRC-3 ag -3, PPARg SRC1 recr -2, PPARg SRC-2 ag -2 and TR-FRET SRC-2 ct 1413.
Screening CCOc1ccc(N/C=C/C(=O)c2ccc3ccccc3c2)c([N+](=O)[O-])c1 returned PPARg SRC-3 ag -1, PPARg SRC1 recr -6, PPARg SRC-2 ag -3 and TR-FRET SRC-2 ct 1478.

Source: PubChem (The Scripps Research Institute Molecular Screening Center)
